Bioassay records from PubChem.
GC-B act: GC-B (human) receptor activation; actives 0.11% (n = 370,000); activation, % at 10 µM; P20594; HEK293-GC-B cells, CNP EC30, cGMP TR-FRET; 0% at EC30 CNP, 100% saturating CNP;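 active = activation at 10 µM reaching about 35% in either raw or pattern-adjusted values, limit read from the data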
Neddyl block: inhibitors of human cullin neddylation; TR-FRET cullin neddylation, biochemical; inhibition, % at 25 µM; actives 0.58% (n = 360,000); AID 651699; in the data active = inhibition above about 36%
GC-A act: GC-A (human) enzyme activation | AID 1671463 | P16066 | activation, % at 10 µM | HEK293 GC-A cells, cGMP TR-FRET, EC30 ANP; 0% at EC30 ANP, 100% saturating ANP | actives 0.14% (n = 370,000); in the data active = activation above about 40%
TLR4-MyD88 BLA: blocks binding of human TLR4 to MyD88; O00206+Q99836; HeLa CL3-4 TLR4/MyD88 BLA complementation, FRET ratio; inhibition, % at 8.4 µM; actives 0.18% (n = 200,000); AID 861; in the data active = inhibition above about 25%;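 also: 0% = vehicle and 100% = reference inhibitor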
TLR9-MyD88 inh: blocks human TLR9 binding to MyD88 | actives 0.21% (n = 340,000) | AID 504734 | Q9NR96+Q99836 | inhibition, % at 4.98 µM | CHO BLA complementation TLR9-MyD88, CCF4 FRET ratio;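 active = inhibition above the mean over all tested compounds plus 3 SD, cut at about 21% in these data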;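 also: 0% = DMSO only wells and 100% = clavulanate BLA inhibitor control wells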
NOD2-RIPK2 inh: NOD2-RIPK2 protein interaction inhibition; O43353; CHO BLA complementation NOD2-RIPK2, CCF4 ratio; inhibition, % at 4.98 µM; actives 0.38% (n = 360,000); AID 624267; in the data active = inhibition above about 21%;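 also: 0% = vehicle only and 100% = reference blocker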
Neddyl inh conf: cullin neddylation inhibition, confirmation; calls only at 25 µM; shares compounds with Neddyl block; TR-FRET cullin neddylation biochemical assay; actives 13% (n = 1,800); in the data active = inhibition above about 40%;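 also: neddylation substrate is the cullin 1 ring ligase complex with SKP2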
* marks the source's active call; other numbers are inactive results; i = inactive; · = not tested or not shown; + = active, no number. Most compounds without a hit are left out; they make up all but 1.2% or so of the library.

SMILES	GC-B act	Neddyl block	GC-A act	TLR4-MyD88 BLA	TLR9-MyD88 inh	NOD2-RIPK2 inh	Neddyl inh conf
CC(C)NCC(O)COCCOc1ccc(Cl)cc1 (configuration not stated)	7.7	75.9*	-5.5	·	-3.1	-3.3	i
C/C(=C\C(=S)Nc1ccccc1)Nc1cccc2ccccc12	-0.6	46.3*	-0.6	-15.7	5.0	-0.7	·
COc1ccccc1-c1nnc(N)s1	0.3	41.0*	4.3	1.8	-10.7	-4.5	i
O=c1c2c(nc3c(-c4cccc(Br)c4)c[nH]n13)CCCC2	-10.4	45.7*	-0.9	-1.0	9.8	-6.0	i
O=C(NCc1ccccc1)[C@@H]1CCCN1C(=O)[C@H]1CCCN1C(=O)c1ccccc1C(F)(F)F	-2.6	·	1.0	·	·	·	·
COC[C@H]1O[C@]2(c3ccccc3)CO[C@H]1[C@@H](/C=C/c1ccccc1)C2	-4.5	·	1.0	·	·	·	·
Cc1ccc(-c2c(C(=O)N/N=C/c3ccc(OC(C)C)cc3)nnn2-c2nonc2N)cc1	-1.1	45.4*	-8.0	·	-4.7	-11.2	i
CC(=O)c1cccc(Nc2c3c(nc4ccccc24)CCC3)c1	0.1	19.0	-0.1	·	6.3	12.1	·
O=C(NCCO)c1ccc2c3n(nc2c1)-c1ccc(Cl)cc1CO3	1.7	15.6	4.6	·	-1.6	-10.9	·
COc1ccc(-c2nn(-c3ccccc3)cc2/C=C/C(=O)OCC(=O)Nc2ccc(C#N)cc2)cc1	·	36.6	·	-3.5	0.7	-3.9	·
CCSC1=C(C#N)C2(CCCCC2)C2=C(CC(C)(C)CC2=O)N1	1.2	44.1*	1.3	-11.1	-3.8	2.2	i
COc1ccc(S(=O)(=O)N2CCC[C@H]2C(=O)N2CCC[C@H]2C(=O)NCc2ccccn2)cc1C	0.7	3.5	4.8	·	·	-9.5	·
Cc1ccccc1-c1cc2c(c3c1ccn3C)C1CCC2O1 (configuration not stated)	-1.4	24.1	0.8	·	·	0.1	·
CCCCN1CN2Cc3ccc(C)cc3C2CS1(=O)=O (configuration not stated)	3.2	·	-3.4	·	·	·	·
Nc1nnc(-c2ccccc2Cl)s1	-0.2	16.5	5.9	-15.5	-5.0	-2.7	·
CC(=O)Nc1nc2c(C)c(Cl)ccc2s1	-3.3	-4.8	49.1*	·	-3.3	5.9	·
COc1ccc(-n2cc(CNCc3cccnc3)c(-c3cccc(F)c3)n2)cc1	-2.8	48.3*	-2.3	-7.6	2.7	4.2	+
CN(C)c1cccc(C(=O)NCc2ccccc2)c1	0.9	40.6*	-2.1	4.0	0.6	5.2	i
Cc1cc(C[n+]2ccccc2)c2nsnc2c1	0.9	45.3*	6.8	-8.9	-2.5	-4.6	·
CC(=O)C(Cc1ccccc1)NC(=O)CN1c2cccc3cccc(c23)S1(=O)=O (configuration not stated)	-6.0	28.2*	-3.1	·	-5.5	-6.4	i
COC(=O)[C@]12C[C@H](CC(=O)NCCC(C)C)C(=O)N(Cc3ccco3)C1=C[C@H](C(C)(C)C)O[C@@H]2C	-24.8	·	-29.2	·	·	·	·
CCOC(=O)[C@@]12CCCC3=C1N(CCC3)C(=O)[C@H]2CC(=O)NCc1ccccc1	-2.9	·	-0.5	·	·	·	·
COC(=O)C1=C(C)N(C)C(=NCc2ccccc2C(F)(F)F)NC1c1cccc(F)c1 (configuration not stated)	-9.5	·	-10.2	·	·	·	·
Cc1csc2ncc(C(=O)NCCc3ccccc3)c(=O)n12	-0.4	46.7*	7.9	-3.6	-1.4	6.3	i
Cc1cc(C)c(C)c(S(=O)(=O)Nc2ccccc2C(=O)NCCCn2ccnc2)c1C	1.8	38.2*	-3.0	2.5	-0.3	-3.9	·
Cc1ccc2sc(NC(=O)CN3C(=O)CCC3=O)nc2c1C	7.2	-2.9	50.1*	0.1	-1.3	-12.3	·
